{"source": "PubChem BioAssay AID811", "about": "(The Scripps Research Institute Molecular Screening Center, 2007)", "note": "Among all 16,000 compounds or so, about 10 (0.06%) were called active. Many of the other results were omitted from the sample, so actives are more common in it than they were. Values without a mark were called inactive. No stated cut-off is given here; in the data, active means inhibition above about 45%; inactive means the rest.", "data": [{"biological_target": "Toll-like receptor 4 (Homo sapiens) (UniProt O00206)", "sequence (O00206 whole entry, looked up)": "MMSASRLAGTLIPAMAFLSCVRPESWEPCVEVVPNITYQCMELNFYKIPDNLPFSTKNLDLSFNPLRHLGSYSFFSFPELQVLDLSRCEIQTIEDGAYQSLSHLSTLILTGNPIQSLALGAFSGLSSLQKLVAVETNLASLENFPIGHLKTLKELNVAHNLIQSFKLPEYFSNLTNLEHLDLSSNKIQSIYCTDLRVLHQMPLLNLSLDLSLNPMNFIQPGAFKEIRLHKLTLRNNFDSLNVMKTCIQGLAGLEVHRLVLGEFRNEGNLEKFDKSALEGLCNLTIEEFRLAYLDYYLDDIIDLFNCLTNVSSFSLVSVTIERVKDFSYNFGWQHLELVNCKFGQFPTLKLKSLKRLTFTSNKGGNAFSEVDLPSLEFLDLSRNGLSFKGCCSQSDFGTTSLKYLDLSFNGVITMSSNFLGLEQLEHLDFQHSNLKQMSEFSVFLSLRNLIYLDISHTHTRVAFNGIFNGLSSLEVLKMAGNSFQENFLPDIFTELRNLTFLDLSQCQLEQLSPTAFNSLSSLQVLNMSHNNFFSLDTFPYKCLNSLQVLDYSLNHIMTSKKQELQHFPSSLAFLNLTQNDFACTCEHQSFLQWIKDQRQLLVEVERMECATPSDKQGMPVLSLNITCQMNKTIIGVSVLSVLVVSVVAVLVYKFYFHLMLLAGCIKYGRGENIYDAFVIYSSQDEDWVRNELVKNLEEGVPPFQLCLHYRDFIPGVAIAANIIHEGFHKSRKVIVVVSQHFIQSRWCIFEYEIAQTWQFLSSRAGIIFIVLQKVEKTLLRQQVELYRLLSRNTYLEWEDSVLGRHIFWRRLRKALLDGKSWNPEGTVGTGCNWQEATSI", "assay": "blocks binding of human TLR4 to MyD88 (AID 811)", "details": "Cell-based TLR4-MyD88 binding inhibition assay; at 10 µM; stronger effect = higher value", "values": [{"smiles": "CC1(C)CC(=O)C=C(N2CCOCC2)C1", "inhibition": "-0.03%"}, {"smiles": "N#Cc1cccnc1NNC(=O)c1ccccc1C(=O)O", "inhibition": "4.06%"}, {"smiles": "Cc1nnsc1C(=O)N/N=C/c1ccccc1Cl", "inhibition": "-4.11%"}, {"smiles": "CC(C)(C)C(=O)OCC(N)=S", "inhibition": "-7.02%"}, {"smiles": "N/C(=N\\OC(=O)c1ccc(Cl)cc1)c1cccc(CS(=O)(=O)c2ccccn2)c1", "inhibition": "-5.81%"}, {"smiles": "N#CCc1ccc(OC(=O)c2cccnc2)cc1", "inhibition": "-3.47%"}, {"smiles": "CCOC(=O)c1nnc2c(Br)c(C)nn2c1C", "inhibition": "0.26%"}, {"smiles": "O=[N+]([O-])c1ccc(C2CC2(Br)Br)cc1", "note": "(centres undefined)", "inhibition": "11.1%"}, {"smiles": "Cc1cc2nsnc2cc1Cl", "inhibition": "0.39%"}, {"smiles": "O=C(O)c1cnc(NCc2ccccc2)s1", "inhibition": "-1.62%"}, {"smiles": "O=C1CCN(Cc2ccccc2)C(=O)N1c1ccc2c(c1)CCO2", "inhibition": "-14.4%"}, {"smiles": "CCOC(=O)Cn1sc2nc(C)cc(C)c2c1=O", "inhibition": "-2.32%"}, {"smiles": "CSc1sc(C(N)=O)cc1C#N", "inhibition": "-2.28%"}, {"smiles": "CCN(CCN1C(=O)CCC1=O)c1cccc(NC(C)=O)c1", "inhibition": "-4.21%"}, {"smiles": "O=C(Oc1ccc(Cl)cc1)c1snnc1-c1ccccc1", "inhibition": "-12.5%"}, {"smiles": "Nc1c(-c2nnc(SCC(=O)c3ccccc3)o2)cnn1-c1ccccc1", "inhibition": "-5.52%"}, {"smiles": "O=C(NNC(=S)Nc1ccccc1Cl)c1ccc(OC(F)(F)F)cc1", "inhibition": "6.01%"}, {"smiles": "CC(=O)OCc1ccc(COC(C)=O)c(OC(C)=O)c1OC(C)=O", "inhibition": "-11.5%"}, {"smiles": "CC(C)(C)C(=O)NNC(=O)c1ccc(Oc2ccc(C3SCCS3)cc2)o1", "inhibition": "-1.82%"}, {"smiles": "O=[N+]([O-])c1ccc(N2CCC2)cc1", "inhibition": "8.05%"}, {"smiles": "CCOC(=O)C1=C(C)NC(=O)NC1c1ccc(-c2cccc([N+](=O)[O-])c2)o1", "note": "(centres undefined)", "inhibition": "-3.21%"}, {"smiles": "NC(=NC(=O)CCn1c(=O)oc2ccccc21)c1cc(Cl)cc(Cl)c1", "inhibition": "-2.8%"}, {"smiles": "NC(=O)c1ccccc1OCCOc1ccccc1C(N)=O", "inhibition": "-25.3%"}, {"smiles": "CCOC(=O)c1cnc2c(S(=O)(=O)C(C)C)csc2c1Sc1cccc(Cl)c1", "inhibition": "-1.87%"}, {"smiles": "O=C(OCc1ccco1)c1cnc(Nc2ccc(OC(F)(F)F)cc2)nc1C(F)(F)F", "inhibition": "11.4%"}, {"smiles": "Cc1nn(C)c(C)c1Sc1nccc(-c2cccnc2)n1", "inhibition": "-8.01%"}, {"smiles": "O=C(O)CCC(=O)Nc1ccccc1", "inhibition": "0.27%"}, {"smiles": "CCOC(=O)c1cc(C)n(-c2cccc([N+](=O)[O-])c2)c1-c1ccccc1", "inhibition": "-2.88%"}, {"smiles": "O=S(=O)(CCSc1ccc(C(F)(F)F)cn1)CCSc1ccc(C(F)(F)F)cn1", "inhibition": "2.94%"}, {"smiles": "CC(C)CC(F)Cc1cnc(=O)[nH]c1", "note": "(centres undefined)", "inhibition": "-2.36%"}, {"smiles": "FC(F)(F)c1ccc(-n2cn[nH]c2=S)cc1", "inhibition": "-1.09%"}, {"smiles": "CCOC(=O)c1cc(Sc2ccccc2N)cc(C(=O)OCC)n1", "inhibition": "-13.8%"}, {"smiles": "O=S(=O)(CCN1CCC(C(F)(F)F)CC1)c1ccccc1", "inhibition": "-7.12%"}, {"smiles": "N#CC(c1cc2ccccc2cn1)c1ccc2c(c1[N+](=O)[O-])C(=O)c1ccccc1C2=O", "note": "(centres undefined)", "inhibition": "8.07%"}, {"smiles": "CC(C)[C@H]1COC(c2cccc(C3=N[C@@H](C(C)C)CO3)n2)=N1", "inhibition": "5.5%"}, {"smiles": "O=S(=O)(Nc1ccc2[nH]ccc2c1)c1cccs1", "inhibition": "14.7%"}, {"smiles": "FC(F)(F)c1cccc(NC(=S)NNc2nccc(C(F)(F)F)n2)c1", "inhibition": "14.4%"}, {"smiles": "Cc1c(S(=O)(=O)c2ccc(Cl)cc2)csc1C(=O)Nc1ccc2c(c1)OCCO2", "inhibition": "-2.01%"}, {"smiles": "NC(=O)c1c(C(F)(F)F)cc(C(F)(F)F)cc1C(F)(F)F", "inhibition": "-6.47%"}, {"smiles": "N#Cc1c(-c2cccs2)oc(-n2cccc2)c1-c1cc(Br)cs1", "inhibition": "6.38%"}, {"smiles": "NS(=O)(=O)c1cccc(NC(=O)c2ccccc2)c1", "inhibition": "2.32%"}, {"smiles": "CN(C)C(=S)Nc1ccc(Br)cc1Cl", "inhibition": "-2.8%"}, {"smiles": "O=C(NNc1ccccc1C(F)(F)F)NS(=O)(=O)c1ccc(Cl)cc1", "inhibition": "2.98%"}, {"smiles": "COC(C)(OC)c1ccc(C#N)c(=S)[nH]1", "inhibition": "-5.59%"}, {"smiles": "O=C(Nc1ccccc1N1CCOCC1)C1CCN(c2nccc(C(F)(F)F)n2)CC1", "inhibition": "1.1%"}, {"smiles": "COC(OC)c1ccnc(SCC(=O)Nc2ccc(C(C)C)cc2)n1", "inhibition": "-8.52%"}, {"smiles": "Cn1cccc1-c1n[nH]c(=S)n1-c1ccc(Cl)cc1Cl", "inhibition": "9.51%"}, {"smiles": "Cc1ccc(N=C2SC3(CC3)C(=O)N2c2ccc(C)cc2)cc1", "inhibition": "-5.53%"}, {"smiles": "N#CCSc1ccc2ccccc2c1", "inhibition": "-1.93%"}, {"smiles": "CCCN(CCC)S(=O)(=O)c1ccc(C(=O)O/N=C(\\C)c2ccccc2O)cc1", "inhibition": "0.96%"}, {"smiles": "FC(F)(F)c1csc(N/N=C/c2ccccc2Cl)n1", "inhibition": "-1.14%"}, {"smiles": "CNC(=O)c1ccccc1I", "inhibition": "-1.84%"}, {"smiles": "Cc1nc2sc(-c3ccccc3)cc2c(=O)o1", "inhibition": "4.05%"}, {"smiles": "O=c1oc2c3ccccc3c3oc(=O)sc3c2s1", "inhibition": "50.3% (active)"}, {"smiles": "Oc1[nH]c2ccc(F)cc2c1N=NC(=S)NC1CC2C=CC1C2", "note": "(centres undefined)", "inhibition": "-1.4%"}, {"smiles": "CCc1cnc(NS(=O)(=O)c2cc(Cl)sc2Cl)nc1-c1c(F)cccc1F", "inhibition": "-8.06%"}, {"smiles": "CCOC(=O)CNC(=O)CCc1cc(OC)c(OC)c(OC)c1", "inhibition": "-5.89%"}, {"smiles": "CC(C)S(=O)(=O)/C(C#N)=C/NN1CCOCC1", "inhibition": "-3.92%"}, {"smiles": "CC(CC(=O)O)Oc1ccc(Cl)cc1[N+](=O)[O-]", "note": "(centres undefined)", "inhibition": "-0.53%"}, {"smiles": "COC(=O)c1cnc(N2CCCN(C(=O)C3COc4ccccc4O3)CC2)nc1C(F)(F)F", "note": "(centres undefined)", "inhibition": "-1.67%"}, {"smiles": "N#Cc1c(C(F)(F)F)cc(-c2cccs2)nc1N1CCCCC1", "inhibition": "-4.83%"}, {"smiles": "CSc1nc(N/C=C(\\C#N)C(=O)c2cccs2)n2nc(C)cc2n1", "inhibition": "-2.59%"}, {"smiles": "CSc1c(C#N)c(N)nc(SCC(=O)c2ccc(OC(F)F)cc2)c1C#N", "inhibition": "1.37%"}, {"smiles": "OCCNC(=S)Nc1ccccc1-c1ccccc1", "inhibition": "6.35%"}, {"smiles": "Cc1ccccc1C(=O)NNC(=O)c1ccccc1C1=NCCCN1", "inhibition": "4.96%"}, {"smiles": "Cc1c(N/N=C(\\C#N)c2nc3ccccc3[nH]2)c(=O)n(-c2ccccc2)n1C", "inhibition": "3.99%"}, {"smiles": "CCOC(=O)c1sc(SC)c(-c2ccccc2)c1N", "inhibition": "2.9%"}, {"smiles": "O=C(Oc1ccccc1N1CCCCC1)c1sc2ccccc2c1Cl", "inhibition": "4.69%"}, {"smiles": "CSc1sc(C(=O)Nc2cccc(C(F)(F)F)c2)cc1S(=O)(=O)C(C)C", "inhibition": "0%"}, {"smiles": "CCOC(=O)c1ccc2nc(C(F)(F)F)cc(N3CCN(Cc4ccccc4)CC3)c2c1", "inhibition": "3.69%"}, {"smiles": "CN(C)c1cccc2c1c(NC(=O)Nc1ccc(OCc3ccccc3)cc1)nn2C", "inhibition": "-5.12%"}, {"smiles": "Oc1ccc(-n2cncn2)cc1", "inhibition": "-7.43%"}, {"smiles": "CC(C)(C)NC(=O)[C@@H]1C[C@@H]2CCCC[C@@H]2CN1C(=O)c1ccno1", "inhibition": "2.92%"}, {"smiles": "COc1ccc(OC)c(CCCc2cc(OC)ccc2OC)c1", "inhibition": "-1.32%"}, {"smiles": "O=S(=O)(c1ccc(Cl)c(Cl)c1)N1CCc2c([nH]c3ccccc23)C1C(F)(F)F", "note": "(centres undefined)", "inhibition": "0.92%"}, {"smiles": "N#Cc1nc(-c2ccccc2)c(-c2ccccc2)nc1C#N", "inhibition": "9.3%"}, {"smiles": "O=C(CSc1c(F)c(F)c(C(=O)O)c(F)c1F)Nc1cccc(C(F)(F)F)c1", "inhibition": "7.76%"}, {"smiles": "CN(C)c1cc(-c2cc(Cl)sc2Cl)oc(=O)c1Cl", "inhibition": "-4.82%"}, {"smiles": "Cc1c(C)c(C)c(CSC(=N)CC#N)c(C)c1C", "inhibition": "1.02%"}, {"smiles": "CCOC(=O)CN1C(=O)/C(=C\\c2ccc(C)o2)N=C1c1ccccc1", "inhibition": "0.42%"}, {"smiles": "C=CCn1c(SCC(=O)Nc2nnc(-c3cccs3)s2)nnc1-c1ccco1", "inhibition": "-3.96%"}, {"smiles": "CC(=O)Nc1ccc(/C(N)=N/O)cc1", "inhibition": "1.86%"}, {"smiles": "O=c1[nH]c2ccccc2s1", "inhibition": "2.88%"}, {"smiles": "CC(=O)c1nnc2cc(C)nn2c1C", "inhibition": "3.88%"}, {"smiles": "CS/C(=N\\S(=O)(=O)c1ccccc1)NNc1ccccc1", "inhibition": "-1.96%"}, {"smiles": "FC(F)(F)c1ccc(Cl)c(NC(=S)NN=C2CCCCCC2)c1", "inhibition": "0.56%"}, {"smiles": "C/C(=N\\NC(N)=S)c1csc(-c2ccccc2)n1", "inhibition": "-3.92%"}, {"smiles": "O=C(NC(=O)c1ccno1)Nc1ccccc1Cl", "inhibition": "-1.38%"}, {"smiles": "CC1=NCCNC(C)=C1N1CCOCC1", "inhibition": "2.33%"}, {"smiles": "N/N=c1/nc2sccn2c2ncccc12", "inhibition": "-0.03%"}, {"smiles": "COc1ccc(-c2csc(-c3cc(C)on3)n2)cc1", "inhibition": "7.05%"}, {"smiles": "O=C(c1ccc(Oc2ccc(Cl)cc2)c([N+](=O)[O-])c1)N1CCCC1", "inhibition": "0.91%"}, {"smiles": "Clc1cncc(Cl)c1N/N=C/C1CC2C=CC1C2", "note": "(centres undefined)", "inhibition": "5.74%"}, {"smiles": "Cc1ccccc1NC(=O)NCc1ccco1", "inhibition": "0.5%"}, {"smiles": "O=C(O)c1nccnc1C(=O)NCCSCc1c(F)cccc1Cl", "inhibition": "-7.53%"}, {"smiles": "CCCCc1ccc(S(N)(=O)=O)cc1", "inhibition": "-0.44%"}, {"smiles": "Cc1cc(-c2noc(-c3cccs3)n2)no1", "inhibition": "-6.63%"}, {"smiles": "Cn1cnnc1SC/C=C/c1ccccc1", "inhibition": "-13.5%"}, {"smiles": "N#Cc1nccnc1N1CCN(c2ccccc2)CC1", "inhibition": "10.5%"}]}]}
